Drawing on PubChem BioAssay (EPA / NIEHS), this text covers outcome and AC50 for 13 compounds.

Where “and” joins values, the source holds several entries; their conditions need not be identical. Equal values may be shown once. Where a structure was tested more than once in an assay, its records may differ in their call. Calls of active or inactive are those of the source. Rule for the calls: active = hit-call score of the fitted dose curve at least 0.9, where 1 is the maximum; inactive = score below 0.9.

Assay [1] in a line: APR_HepG2_NuclearSize_72hr: Apredica 72-hour HepG2 Assay for Nuclear Size (AID 2282925). As to conditions: high-content imaging, actives raise or lower the signal. The gist of the method: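 Nuclear size was read by high-content imaging of Hoechst 33342 stain after formaldehyde fixation. Compounds ran 72 h on HepG2 at 0.39 to 200 uM, with final DMSO 0.5% v/v. Curves fitted both directions relative to DMSO control.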

The nature of assay [2]: ATG_CRE_CIS: Attagene CIS-FACTORIAL HepG2 Assay for human cAMP Responsive Element (CRE) binding protein 3 (AID 2282926). As to conditions: HepG2 CRE cis-reporter, Attagene multiplexed mRNA; actives raise or lower the signal. The gist of the method: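 Endogenous transcription factor activity read via CRE-regulated reporter transcripts in transfected HepG2 cells. After 24 h exposure, RNA was reverse-transcribed, amplified, fluorescently labelled and sized by capillary electrophoresis; gain or loss fitted against DMSO.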

Assay [3] concerns the target CCAAT/enhancer-binding protein beta (Homo sapiens) (UniProt P17676). Description: ATG_C_EBP_CIS: Attagene CIS-FACTORIAL HepG2 Assay for human CCAAT/Enhancer Binding Protein (C/EBP) beta (AID 2282927). The note with it: HepG2 Attagene cis-factorial transcription factor reporter; actives raise or lower the signal. The gist of the method:
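Endogenous C/EBPb-driven reporter transcripts measured in transfected human HepG2 cells at 24 h via RT-PCR and capillary electrophoresis of labelled fragments. Activity fitted in both directions relative to DMSO baseline.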

Assay [4] in a line: ATG_CMV_CIS: Attagene CIS-FACTORIAL HepG2 Assay for human CMV (Internal Marker) (AID 2282928).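 Note: endpoint acts as a background internal control marker rather than a target.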 As to conditions: HepG2 CMV promoter reporter, transcription factor profiling; actives raise or lower the signal. The essentials:
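Readout: fluorescent reporter cDNA fragments separated by capillary electrophoresis after RT-PCR and HpaI cut. Cells: HepG2 carrying transfected cis-promoter reporter constructs, dosed 24 h. Endpoint serves as background internal-marker control, fit bidirectionally versus DMSO.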

A short description of assay [5]: ATG_DR4_LXR_CIS: Attagene CIS-FACTORIAL HepG2 Assay for human Liver X Receptor (LXR), DR4 submotif (AID 2282929). As to conditions: HepG2 Attagene DR4 cis-reporter, mRNA transcription; actives raise or lower the signal. The essentials: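 Fluorescence intensity of labelled reporter cDNA fragments, separated by capillary electrophoresis, gives the signal. HepG2 cells bearing cis-regulated reporter constructs were treated 24 h; activity fitted bidirectionally relative to DMSO negative control.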

Assay [6] concerns the target Aryl hydrocarbon receptor (Homo sapiens) (UniProt P35869). Description: ATG_Ahr_CIS: Attagene CIS-FACTORIAL HepG2 Assay for human Aryl Hydrocarbon Receptor (Ahr) (AID 2282930). As to conditions: HepG2 AhR cis-factorial reporter transcription; actives raise or lower the signal. The gist of the method: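 Reporter mRNA levels, quantified by RT-PCR and fluorescent capillary electrophoresis, reflect endogenous AhR transcriptional activity in HepG2 cells carrying transfected cis-promoter reporter constructs. Readout at 24 h post-dose; gain or loss fitted against DMSO baseline.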

The nature of assay [7]: ATG_AP_1_CIS: Attagene CIS-FACTORIAL HepG2 Assay for human Activator Protein 1 (AP-1) (AID 2282931). As to conditions: HepG2 Attagene cis-factorial AP-1 reporter mRNA; actives raise or lower the signal. The gist of the method: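 Multiplexed HepG2 reporter assay, 24 h dosing. mRNA induction detected by RT-PCR plus capillary electrophoresis. Activity fitted in both directions against DMSO.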

A short description of assay [8]: ATG_AP_2_CIS: Attagene CIS-FACTORIAL HepG2 Assay for human Activator Protein 2 (AP-2) (AID 2282932). The note with it: HepG2 AP-2 cis-reporter, Attagene transcription factor profiling; actives raise or lower the signal. The essentials:
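Endogenous transcription factor activity is reported through transfected multiplex reporter constructs in HepG2, after 24 h of compound exposure. Transcripts were quantified by RT-PCR and capillary electrophoresis of fluorescent fragments. Bidirectional fit against DMSO.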

A short description of assay [9]: ATG_BRE_CIS: Attagene CIS-FACTORIAL HepG2 Assay for human Bone Morphogenetic Protein (BMP) Response Element (BRE) (AID 2282933). The note with it: HepG2 BMP response element reporter, Attagene transcription factor profiling; actives raise or lower the signal. The gist of the method:
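Transient MRTU transfection of human HepG2 liver cells; 24 h compound treatment; total RNA isolated, reverse-transcribed, PCR-amplified, 6-FAM labelled, HpaI-cut, capillary electrophoresis. DMSO = negative control/baseline, bidirectional fit.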

Assay [10] addresses Retinoic acid receptor alpha (Homo sapiens) (UniProt P10276). Description: ATG_DR5_RAR_CIS: Attagene CIS-FACTORIAL HepG2 Assay for human Retinoic Acid Receptor Alpha (RARE), DR5 submotif (AID 2282934).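 For AC50: reporter responds to endogenous RAR alpha beta and gamma in HepG2 not RARA alone.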 As to conditions: HepG2 Attagene cis-factorial RARE DR5 reporter, mRNA; actives raise or lower the signal. The essentials:
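Reporter transcripts from a DR5-regulated unit, measured via RT-PCR plus capillary electrophoresis, reflect endogenous RAR activity in transiently transfected human HepG2 liver cells. Exposure lasted 24 h; gain or loss of signal scored against DMSO.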

Sequence of Aryl hydrocarbon receptor (Homo sapiens) (P35869 whole entry, looked up): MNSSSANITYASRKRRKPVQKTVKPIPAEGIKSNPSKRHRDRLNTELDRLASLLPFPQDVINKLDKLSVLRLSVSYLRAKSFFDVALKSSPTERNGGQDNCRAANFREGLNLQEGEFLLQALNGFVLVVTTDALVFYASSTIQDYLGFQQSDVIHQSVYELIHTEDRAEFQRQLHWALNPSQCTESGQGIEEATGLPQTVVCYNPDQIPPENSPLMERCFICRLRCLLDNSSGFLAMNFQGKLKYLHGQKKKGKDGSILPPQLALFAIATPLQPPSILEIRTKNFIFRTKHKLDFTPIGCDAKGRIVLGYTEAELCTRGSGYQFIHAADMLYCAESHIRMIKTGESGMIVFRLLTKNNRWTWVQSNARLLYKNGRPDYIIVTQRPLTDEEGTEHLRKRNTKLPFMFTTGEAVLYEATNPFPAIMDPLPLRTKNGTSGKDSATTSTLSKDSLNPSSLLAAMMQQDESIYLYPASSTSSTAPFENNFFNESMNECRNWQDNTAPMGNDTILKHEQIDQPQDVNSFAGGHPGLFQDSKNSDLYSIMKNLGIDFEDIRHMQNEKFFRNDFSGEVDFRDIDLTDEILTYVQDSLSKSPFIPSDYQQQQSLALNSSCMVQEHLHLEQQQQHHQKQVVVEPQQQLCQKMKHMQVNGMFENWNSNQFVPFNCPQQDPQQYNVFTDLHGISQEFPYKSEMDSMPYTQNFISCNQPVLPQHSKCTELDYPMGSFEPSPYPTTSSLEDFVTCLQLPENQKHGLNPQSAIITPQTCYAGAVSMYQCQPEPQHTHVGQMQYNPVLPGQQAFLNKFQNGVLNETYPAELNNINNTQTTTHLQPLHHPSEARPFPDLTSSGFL
Sequence of CCAAT/enhancer-binding protein beta (Homo sapiens) (P17676 whole entry, looked up, the tested form may be a part): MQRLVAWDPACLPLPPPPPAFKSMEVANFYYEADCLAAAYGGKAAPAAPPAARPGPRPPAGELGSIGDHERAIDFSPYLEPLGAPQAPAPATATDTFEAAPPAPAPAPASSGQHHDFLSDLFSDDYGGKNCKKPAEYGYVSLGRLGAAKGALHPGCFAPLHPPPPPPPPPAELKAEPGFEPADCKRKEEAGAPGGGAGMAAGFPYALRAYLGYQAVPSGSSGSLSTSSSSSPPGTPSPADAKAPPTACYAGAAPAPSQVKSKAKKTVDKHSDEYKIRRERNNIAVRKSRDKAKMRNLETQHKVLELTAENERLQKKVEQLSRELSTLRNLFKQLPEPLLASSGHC
Sequence of Retinoic acid receptor alpha (Homo sapiens) (P10276 whole entry, looked up): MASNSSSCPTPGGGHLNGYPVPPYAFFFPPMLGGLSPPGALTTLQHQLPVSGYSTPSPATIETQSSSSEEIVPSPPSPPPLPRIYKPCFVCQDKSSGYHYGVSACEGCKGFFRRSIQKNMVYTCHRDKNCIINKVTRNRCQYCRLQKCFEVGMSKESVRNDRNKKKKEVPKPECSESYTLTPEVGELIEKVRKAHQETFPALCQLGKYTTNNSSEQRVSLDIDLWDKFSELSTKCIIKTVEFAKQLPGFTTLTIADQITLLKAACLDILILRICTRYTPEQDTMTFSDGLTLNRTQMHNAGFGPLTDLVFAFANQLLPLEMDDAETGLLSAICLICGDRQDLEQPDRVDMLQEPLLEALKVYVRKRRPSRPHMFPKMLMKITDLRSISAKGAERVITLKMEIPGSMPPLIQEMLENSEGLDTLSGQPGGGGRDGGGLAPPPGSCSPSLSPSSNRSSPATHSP

As for `CC(C)Oc1cc(-n2nc(C(C)(C)C)oc2=O)c(Cl)cc1Cl`, the outcome in [1], in assay [2], in assay [3], in assay [5], in [6] and in assay [8] was inactive. The AC50 (in general, the concentration at which the activity in the assay is half-maximal) in [4] is 6.05 µM (active); in assay [7], 21.8 µM (active); in [9], 50 µM (active); in [10], 0.86 µM (active).

Take `O=C(O)c1nc(Cl)ccc1Cl`: the outcome in assay [2], in [3], in assay [4], in assay [5], in assay [6] and in assay [7] was inactive. In addition, the result in assay [8] and in [9] was inactive. For the same compound, the AC50 in assay [6] is 50 µM (active).

Consider `Cc1cc(Cl)ccc1OCC(=O)O`, for which the compound was called inactive in assay [2], in assay [3], in assay [4], in assay [5], in [6] and in assay [7]. For the same compound, the call in assay [8] and in [9] was inactive.

`COC(=O)N(OC)c1ccccc1COc1ccn(-c2ccc(Cl)cc2)n1`: the compound was called inactive in assay [1], in assay [6], in assay [7] and in [8]. Besides, the AC50 in assay [2] was 532 nM (active); in assay [3] it was 0.401 µM (active); in [4], 0.457 µM (active); in assay [5], 2.77 µM (active); in [9], 0.743 µM (active); in assay [10] it was 0.64 µM (active).

`C=CCC1=C(C)C(OC(=O)C2C(C=C(C)C)C2(C)C)CC1=O` (stereo not given): the call in [1], in assay [2], in [3], in assay [4], in assay [5] and in assay [6] was inactive. Besides, the call in assay [8] was inactive. The AC50 in assay [2] was 48.8 µM (active) [middle of 5 runs]; in assay [3], 70.3 µM (active) and 111 µM (active) and 13.8 µM (active); in assay [4], 35 µM (active) [middle of 5 runs]; in assay [5] it was 51.1 µM (active) [middle of 4 runs]; in assay [6], 43.6 µM (active) and 105 µM (active); in assay [7] it was 33.5 µM (active) [middle of 6 runs]. In addition, the AC50 in assay [8] was 167 µM (active).

For the compound `COc1nc(NC(C)C)nc(NC(C)C)n1`, the result in assay [1], in assay [2], in assay [3], in assay [4], in [5] and in assay [6] was inactive. In addition, the compound was classed as inactive in assay [7], in assay [8], in assay [9] and in assay [10].

As for `CCCCNC(=O)OCC#CI`, the outcome in assay [1], in assay [2], in assay [3], in assay [4], in assay [5] and in [6] was inactive. In addition, the call in assay [7], in assay [8], in assay [9] and in assay [10] was inactive. Moreover, the AC50 in assay [2] is 29700 nM (active); in assay [3], 25.3 µM (active); in assay [4], 67.7 µM (active); in [5], 180 µM (active); in [7], 181 µM (active); in assay [8], 60.7 µM (active). In addition, the AC50 is 25.2 µM (active) in assay [9] and 26.7 µM (active) in [10].

`CCNc1nc(Cl)nc(NC(C)C)n1`: the result in [1], in assay [2], in assay [3], in assay [4], in assay [5] and in assay [6] was inactive. Also, the call in assay [7], in assay [8] and in assay [9] was inactive.

Consider `CCON=C(CC)C1=C(O)CC(c2c(C)cc(C)cc2C)CC1=O` (stereo not given), for which the compound was called inactive in assay [1], in assay [2], in [3], in [4], in [5] and in assay [6]. Moreover, the call in assay [7], in [8], in assay [9] and in [10] was inactive.

Take `COC(=O)C(C)Oc1ccc(Oc2ccc(Cl)cc2Cl)cc1` (stereo not given): the call in [1], in [2], in assay [3], in assay [4], in assay [5] and in [6] was inactive. In addition, the outcome in assay [7], in [8], in [9] and in assay [10] was inactive.

`C=CC1(C)OC(=O)N(c2cc(Cl)cc(Cl)c2)C1=O` (stereo not given): the result in [2], in assay [3], in [4], in [5], in assay [6] and in [7] was inactive. The result in assay [8] and in assay [9] was inactive.

Turning to `CCOc1cc(Oc2ccc(C(F)(F)F)cc2Cl)ccc1[N+](=O)[O-]`, the call in [1], in assay [2], in assay [6], in assay [8] and in assay [10] was inactive. Moreover, the half-maximal activity concentration (AC50) in assay [3] was 23.6 µM (active); in assay [4], 13.6 µM (active); in [5], 33.1 µM (active); in [7], 22 µM (active); in [9] it was 16.6 µM (active).

For `CCCC1COC(Cn2cncn2)(c2ccc(Cl)cc2Cl)O1` (stereo not given), the call in assay [2], in assay [3], in [4], in assay [5], in [6] and in assay [7] was inactive. For the same compound, the compound was classed as inactive in assay [8], in assay [9] and in [10]. Further, the AC50 in assay [4] was 50 µM (active); in [6], 25 µM (active); in assay [7] it was 50 µM (active); in assay [9], 29.7 µM (active); in assay [10], 6.97 µM (active).
